# Results published in PubChem BioAssay (NCI).
# This is part of a sample that, as a whole, favours compounds with a hit. Of some 79,000 tested, about 15% had one in any assay. The source made the active and inactive calls. No stated cut-off is given here; in the data, active means growth inhibition above about 70%; inactive means the rest.
# Assay: NCI Yeast Anticancer Drug Screen. Data for the mlh1 strain (AID 171);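 further: 0% = growth of vehicle-treated control cultures of the same strain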
# Details: S. cerevisiae mlh1 strain growth inhibition; at 1.2 µM; hits give high values
# Outline: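 A yeast strain with a defined genetic lesion serves as the test organism. Cultures receive compound or vehicle, and growth is measured.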
row,Compound,growth inhibition
1,O=CC=C(c1ccccc1)c1ccccc1,5% (inactive)
2,FC(F)(F)c1nc2nc(Cl)c(Cl)nc2n1CCCN1CCOCC1,1% (inactive)
3,BrCC[P+](c1ccccc1)(c1ccccc1)c1ccccc1,-38% (inactive)
4,N#CSc1ccc(S(N)(=O)=O)cc1,-65% (inactive)
5,O=[N+]([O-])c1ccc2nc3ccccc3cc2c1,7% (inactive)
6,O=C(NC(Nc1ccc(F)c(Cl)c1)(C(F)(F)F)C(F)(F)F)C(C(F)(F)F)C(F)(F)F,26% (inactive)
7,O=C(/C=C\c1ccc(Cl)cc1Cl)c1cccs1,-4% (inactive)
8,O=C(NCCCCNCCCNC(=O)c1cc(-c2ccccc2)nc2ccccc12)c1cc(-c2ccccc2)nc2ccccc12,0% (inactive)
9,NC(=NCc1ccccc1)N/N=C\c1ccnc2ccccc12,-2% (inactive)
10,CCCCN(CCCC)CCSc1ccc(Cl)cc1,-14% (inactive)
11,COc1cc(C2C3=C(COC3=O)Oc3cc4c(cc32)OCO4)ccc1O (stereo not drawn),-1% (inactive)
12,C#CCCCc1ccccc1,-20% (inactive)
13,CCc1ccc(NS(=O)(=O)c2ccccc2)c([N+](=O)[O-])c1,0% (inactive)
14,COc1ccc(C2c3cc4c(cc3OC(C)(O)C2C)OCO4)c(OC)c1 (stereo not drawn),3% (inactive)
15,COC(=O)c1ccc(CCC2=CC(=O)C(Br)=CC2=O)cc1,0% (inactive)
16,NNC(=O)CCc1ccc2ccc3ccccc3c2c1,6% (inactive)
17,Cn1c2ccccc2c(=O)c2cc(NC(=O)CCCCC(=O)Nc3ccc4c(c3)c(=O)c3ccccc3n4C)ccc21,0% (inactive)
18,CC(CC(C)(C)[N+](C)(C)C)[N+](C)(C)C (stereo not drawn),-1% (inactive)
19,CC1CCN(CCC(=O)c2ccc(Cl)cc2)CC1,2% (inactive)
20,CCCCCCCCCCCCCCC(C(=O)[O-])[n+]1ccccc1 (stereo not drawn),0% (inactive)

row,Compound,growth inhibition
1,CNC1C(OC2C(OC3C(O)C(O)C(N=C(N)N)C(O)C3N=C(N)N)OC(C)C2(O)CO)OC(CO)C(O)C1O (stereo not drawn),-2% (inactive)
2,O=C(O)c1ccccc1-c1ccccc1C(=O)Nc1ccc2c(c1)Cc1ccccc1-2,7% (inactive)
3,O=[N+]([O-])c1cccc2nc3ccccc3c(NCCCN3CCOCC3)c12,16% (inactive)
4,C=CC(C)(O)CCC1C(=C)C(O)CC2C(C)(C)CCCC12C (stereo not drawn),-4% (inactive)
5,CN1c2ccc(Cl)cc2C(=O)NC1c1ccc([N+](=O)[O-])s1 (stereo not drawn),13% (inactive)
6,[O-][n+]1c2ccc(O)cc2nc2ccc(Br)cc21,2% (inactive)
7,O=C1c2ccccc2-c2nc3ccccc3nc21,-31% (inactive)
8,CCCCN1C(=O)N(c2ccc(OCC)cc2)C2N(CCCC)C1C(C)(C)C2(C)C (stereo not drawn),-6% (inactive)
9,CO[C@H]1C[C@](C)(O)Cc2cc3c(c(O)c21)C(=O)c1c(O)cc2c(c1C3=O)O[C@@H]1O[C@@]2(C)[C@H](O)[C@@H](N(C)C)[C@@H]1O,-42% (inactive)
10,COc1cc2c(cc1[N+](=O)[O-])C(=O)C(Br)(Br)CCC2,50% (inactive)
11,O=C1OC(CCl)CN1/N=C/c1ccc([N+](=O)[O-])o1 (stereo not drawn),-9% (inactive)
12,CN(C)CCOc1ccc2c(c1)C/C(=C/c1ncc([N+](=O)[O-])n1C)C2=O,31% (inactive)
13,CCCCCCCCCCCCCCCCCCN(C)CC(COP(=O)([O-])OCC[N+](C)(C)C)OC (stereo not drawn),5% (inactive)
14,CC(C)c1ccccc1NC(=O)/C(Cl)=C(\Cl)C(=O)O,-1% (inactive)
15,O=[N+]([O-])C(=C(Sc1ccccc1)Sc1ccccc1)C(Cl)=C(Cl)Cl,8% (inactive)
16,C(=C\c1ccccc1)/COc1ccccc1C(N1CCOCC1)n1nc2ccccc2n1 (stereo not drawn),-2% (inactive)
17,O=C1C(Nc2ccccc2)=C(Oc2ccccc2)C(=O)c2ccccc21,-5% (inactive)
18,CCN(CC)CCN1C(=O)c2cccc3cc(OC)cc(c23)C1=O,-24% (inactive)
19,CN(C)Cc1cc(N=Nc2ccc(Cl)cc2)cc(CN(C)C)c1O,14% (inactive)

# Same assay, conditions: S. cerevisiae mlh1 strain growth inhibition; at 3.7 µM; hits give high values
row,Compound,growth inhibition
1,O=CC=C(c1ccccc1)c1ccccc1,10% (inactive)
2,FC(F)(F)c1nc2nc(Cl)c(Cl)nc2n1CCCN1CCOCC1,6% (inactive)
3,BrCC[P+](c1ccccc1)(c1ccccc1)c1ccccc1,-70% (inactive)
4,N#CSc1ccc(S(N)(=O)=O)cc1,-44% (inactive)
5,O=[N+]([O-])c1ccc2nc3ccccc3cc2c1,0% (inactive)
6,O=C(NC(Nc1ccc(F)c(Cl)c1)(C(F)(F)F)C(F)(F)F)C(C(F)(F)F)C(F)(F)F,25% (inactive)
7,O=C(/C=C\c1ccc(Cl)cc1Cl)c1cccs1,0% (inactive)
8,O=C(NCCCCNCCCNC(=O)c1cc(-c2ccccc2)nc2ccccc12)c1cc(-c2ccccc2)nc2ccccc12,-1% (inactive)
9,NC(=NCc1ccccc1)N/N=C\c1ccnc2ccccc12,-1% (inactive)
10,CCCCN(CCCC)CCSc1ccc(Cl)cc1,-11% (inactive)
11,COc1cc(C2C3=C(COC3=O)Oc3cc4c(cc32)OCO4)ccc1O (stereo not drawn),-5% (inactive)
12,C#CCCCc1ccccc1,-22% (inactive)
13,CCc1ccc(NS(=O)(=O)c2ccccc2)c([N+](=O)[O-])c1,3% (inactive)
14,COc1ccc(C2c3cc4c(cc3OC(C)(O)C2C)OCO4)c(OC)c1 (stereo not drawn),2% (inactive)
15,COC(=O)c1ccc(CCC2=CC(=O)C(Br)=CC2=O)cc1,-4% (inactive)
16,NNC(=O)CCc1ccc2ccc3ccccc3c2c1,3% (inactive)
17,Cn1c2ccccc2c(=O)c2cc(NC(=O)CCCCC(=O)Nc3ccc4c(c3)c(=O)c3ccccc3n4C)ccc21,2% (inactive)
18,CC(CC(C)(C)[N+](C)(C)C)[N+](C)(C)C (stereo not drawn),-1% (inactive)
19,CC1CCN(CCC(=O)c2ccc(Cl)cc2)CC1,14% (inactive)
20,CCCCCCCCCCCCCCC(C(=O)[O-])[n+]1ccccc1 (stereo not drawn),-3% (inactive)

row,Compound,growth inhibition
1,CNC1C(OC2C(OC3C(O)C(O)C(N=C(N)N)C(O)C3N=C(N)N)OC(C)C2(O)CO)OC(CO)C(O)C1O (stereo not drawn),-4% (inactive)
2,O=C(O)c1ccccc1-c1ccccc1C(=O)Nc1ccc2c(c1)Cc1ccccc1-2,12% (inactive)
3,O=[N+]([O-])c1cccc2nc3ccccc3c(NCCCN3CCOCC3)c12,54% (inactive)
4,C=CC(C)(O)CCC1C(=C)C(O)CC2C(C)(C)CCCC12C (stereo not drawn),-12% (inactive)
5,CN1c2ccc(Cl)cc2C(=O)NC1c1ccc([N+](=O)[O-])s1 (stereo not drawn),14% (inactive)
6,[O-][n+]1c2ccc(O)cc2nc2ccc(Br)cc21,15% (inactive)
7,O=C1c2ccccc2-c2nc3ccccc3nc21,-30% (inactive)
8,CCCCN1C(=O)N(c2ccc(OCC)cc2)C2N(CCCC)C1C(C)(C)C2(C)C (stereo not drawn),-11% (inactive)
9,CO[C@H]1C[C@](C)(O)Cc2cc3c(c(O)c21)C(=O)c1c(O)cc2c(c1C3=O)O[C@@H]1O[C@@]2(C)[C@H](O)[C@@H](N(C)C)[C@@H]1O,-38% (inactive)
10,COc1cc2c(cc1[N+](=O)[O-])C(=O)C(Br)(Br)CCC2,73% (active)
11,O=C1OC(CCl)CN1/N=C/c1ccc([N+](=O)[O-])o1 (stereo not drawn),-4% (inactive)
12,CN(C)CCOc1ccc2c(c1)C/C(=C/c1ncc([N+](=O)[O-])n1C)C2=O,36% (inactive)
13,CCCCCCCCCCCCCCCCCCN(C)CC(COP(=O)([O-])OCC[N+](C)(C)C)OC (stereo not drawn),11% (inactive)
14,CC(C)c1ccccc1NC(=O)/C(Cl)=C(\Cl)C(=O)O,1% (inactive)
15,O=[N+]([O-])C(=C(Sc1ccccc1)Sc1ccccc1)C(Cl)=C(Cl)Cl,19% (inactive)
16,C(=C\c1ccccc1)/COc1ccccc1C(N1CCOCC1)n1nc2ccccc2n1 (stereo not drawn),-2% (inactive)
17,O=C1C(Nc2ccccc2)=C(Oc2ccccc2)C(=O)c2ccccc21,0% (inactive)
18,CCN(CC)CCN1C(=O)c2cccc3cc(OC)cc(c23)C1=O,-5% (inactive)
19,CN(C)Cc1cc(N=Nc2ccc(Cl)cc2)cc(CN(C)C)c1O,12% (inactive)
